Source: PubChem BioAssay (EPA / NIEHS)
Active and inactive are the calls of the source. How the source made its calls: active means hit-call score of the fitted dose curve at least 0.9, where 1 is the maximum; inactive means score below 0.9.

Key:
[1] = read-out: Monokine induced gamma interferon (MIG), CXCL9 (gene 4283); assay: BSK_hDFCGF_MIG: BioMAP Diversity Plus: hDFCGF Assay for Monokine induced gamma interferon (MIG) Biomarker Activity (AID 2283063); conditions: primary human foreskin fibroblasts; actives raise or lower the signal
Procedure, shortened: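 ELISA read-out of MIG from primary human dermal fibroblasts 24 h post-dosing. Gain or loss of signal fitted bidirectionally, DMSO as baseline.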

[2] = read-out: Matrix Metallopeptidase 1 (MMP1), MMP1 (gene 4312); assay: BSK_hDFCGF_MMP1: BioMAP Diversity Plus: hDFCGF Assay for Matrix Metallopeptidase 1 (MMP1) Biomarker Activity (AID 2283064); conditions: primary human foreskin fibroblasts; actives raise or lower the signal
Procedure, shortened: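 hDFCGF primary fibroblasts (human foreskin); chemical added; 24 h; MMP1 by ELISA; bidirectional fit vs DMSO.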

[3] = read-out: Vascular cell adhesion molecule 1 (VCAM1), VCAM1 (gene 7412); assay: BSK_hDFCGF_VCAM1: BioMAP Diversity Plus: hDFCGF Assay for Vascular cell adhesion molecule 1 (VCAM1) Biomarker Activity (AID 2283065); conditions: primary human foreskin fibroblasts; actives raise or lower the signal
Procedure, shortened: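 Primary human foreskin fibroblasts (hDFCGF system) were dosed with chemical and VCAM-1 was measured by ELISA 24 h later. Bidirectional curve fitting used DMSO as negative control and activity baseline.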

[4] = read-out: Plasminogen activator inhibitor-1 (PAI1), SERPINE1 (gene 5054); assay: BSK_hDFCGF_PAI1: BioMAP Diversity Plus: hDFCGF Assay for Plasminogen activator inhibitor-1 (PAI1) Biomarker Activity (AID 2283066); conditions: primary human foreskin fibroblasts; actives raise or lower the signal
Procedure, shortened: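 Human foreskin fibroblasts in the hDFCGF system were dosed with compound for 24 h; PAI-1 was quantified by ELISA. Bidirectional curve fitting used DMSO as negative control and baseline.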

[5] = read-out: Intercellular Adhesion Molecule 1 (ICAM1), ICAM1 (gene 3383); assay: BSK_KF3CT_ICAM1: BioMAP Diversity Plus: KF3CT Assay for Intercellular Adhesion Molecule 1 (ICAM1) Biomarker Activity (AID 2283067); conditions: primary human keratinocytes with fibroblasts; actives raise or lower the signal
Procedure, shortened: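 Human keratinocyte plus foreskin fibroblast primary co-culture was exposed to chemical for 24 h. ICAM-1 was then quantified by ELISA, and the data were fit bidirectionally against DMSO as the negative control and baseline.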

[6] = read-out: Interferon-gamma inducible Protein 10 (IP10), CXCL10 (gene 3627); assay: BSK_KF3CT_IP10: BioMAP Diversity Plus: KF3CT Assay for Interferon-gamma inducible Protein 10 (IP10) Biomarker Activity (AID 2283068); conditions: primary human keratinocytes with fibroblasts; actives raise or lower the signal
Procedure, shortened: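 Signal is secreted/surface IP-10 by ELISA in a human primary skin co-culture of keratinocytes and foreskin fibroblasts, taken 24 h post-dosing; DMSO served as negative control.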

[7] = BSK_KF3CT_SRB: Viability Assessment in the BioMAP Diversity Plus: KF3CT Assay (AID 2283069); conditions: primary human keratinocytes with fibroblasts;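 further: total protein by sulforhodamine B staining as a cytotoxicity measure; read 24 h after compound addition; fitted for both signal gain and loss against DMSO baseline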
Procedure, shortened: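 Keratinocytes co-cultured with foreskin fibroblasts (human primary); chemical added, 24 h; fix 10% TCA, stain 0.1% SRB, A560. Bidirectional fit vs DMSO.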

[8] = read-out: Interleukin-1 alpha (IL1a), IL1A (gene 3552); assay: BSK_KF3CT_IL1a: BioMAP Diversity Plus: KF3CT Assay for Interleukin-1 alpha (IL1a) Biomarker Activity (AID 2283070); conditions: primary human keratinocytes with fibroblasts; actives raise or lower the signal
Procedure, shortened: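 Chemicals were dosed onto co-cultured human keratinocytes and foreskin fibroblasts, IL-1a was quantified by ELISA at 24 h, and activity was fitted in both directions relative to DMSO controls.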

[9] = read-out: TIMP metallopeptidase inhibitor 2 (TIMP2), TIMP2 (gene 7077); assay: BSK_KF3CT_TIMP2: BioMAP Diversity Plus: KF3CT Assay for TIMP metallopeptidase inhibitor 2 (TIMP2) Biomarker Activity (AID 2283071); conditions: primary human keratinocytes with fibroblasts; actives raise or lower the signal
Procedure, shortened: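 Human primary keratinocyte/foreskin fibroblast co-culture dosed with chemical and sampled at 24 h. TIMP-2 levels quantified by ELISA; bidirectional fitting against DMSO negative control as baseline.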

[10] = read-out: Transforming growth factor beta 1 (TGFb1), TGFB1 (gene 7040); assay: BSK_KF3CT_TGFb1: BioMAP Diversity Plus: KF3CT Assay for Transforming growth factor beta 1 (TGFb1) Biomarker Activity (AID 2283072); conditions: primary human keratinocytes with fibroblasts; actives raise or lower the signal
Procedure, shortened: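 Human keratinocyte plus foreskin fibroblast primary co-culture, dosed with chemical for 24 h. TGF-b1 quantified by ELISA. Activity fitted bidirectionally against DMSO negative control as baseline.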

| Structure (SMILES) | outcome [1] | outcome [2] | outcome [3] | outcome [4] | outcome [5] | outcome [6] | outcome [7] | outcome [8] | outcome [9] | outcome [10] | AC50 [4] | AC50 [10] |
| --- | --- | --- | --- | --- | --- | --- | --- | --- | --- | --- | --- | --- |
| CC(C)(O)c1coc(S(=O)(=O)NC(=O)Nc2c3c(cc4c2CCC4)CCC3)c1 | inactive | inactive | inactive | inactive | inactive | inactive | inactive | inactive | inactive | inactive | – | – |
| CNS(=O)(=O)c1cc(C(=O)N2CCC(CCN3C4CCC3CC(n3c(C)nc5ccccc53)C4)(c3cccc(F)c3)CC2)c(Cl)cc1F (stereo not given) | inactive | inactive | inactive | – | inactive | inactive | inactive | inactive | inactive | – | 20 µM (active) | 32.4 µM (active) |
| Fc1ccccc1[C@@H](F)COC1CCC(Nc2ncnc3[nH]ncc23)CC1 (stereo not given in full) | inactive | inactive | inactive | inactive | inactive | inactive | inactive | inactive | inactive | inactive | – | – |
